In paper PMC7862700, “An all-to-all approach to the identification of sequence-specific readers for epigenetic DNA modifications on cytosine”:

Columns and labels:
Experiment in all cases: DAPPL (digital affinity profiling via proximity ligation, sequencing); 10 mM Tris-HCl pH 7.5, 50 mM NaCl, 1 mM DTT, 4% glycerol, room temperature, 30 min; GST-TFs on glutathione beads, 16-mer random dsDNA library, 0.1% formaldehyde crosslink after washing; high values mean tight binding
Details in all cases: protein: recombinant; tags: N-terminal GST; dsDNA, one strand shown
[1] = target: T1, FLI1 (Homo sapiens, UniProt Q01543 1-452)
T1 sequence: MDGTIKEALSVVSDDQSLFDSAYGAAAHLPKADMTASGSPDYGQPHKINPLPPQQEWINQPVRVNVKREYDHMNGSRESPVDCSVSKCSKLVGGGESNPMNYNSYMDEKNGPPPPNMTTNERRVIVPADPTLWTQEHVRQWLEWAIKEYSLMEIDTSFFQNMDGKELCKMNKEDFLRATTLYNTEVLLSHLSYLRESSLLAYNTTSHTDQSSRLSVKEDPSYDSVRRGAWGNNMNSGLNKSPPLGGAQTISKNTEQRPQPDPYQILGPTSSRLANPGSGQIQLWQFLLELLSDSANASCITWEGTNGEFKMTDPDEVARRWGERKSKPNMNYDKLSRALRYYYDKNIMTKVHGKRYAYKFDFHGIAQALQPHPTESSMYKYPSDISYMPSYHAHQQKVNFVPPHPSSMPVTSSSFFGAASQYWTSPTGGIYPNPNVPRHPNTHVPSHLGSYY
Method in brief: (§1)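 Binding signal is each hexamer's read frequency for a factor divided by its frequency in the tag-only sample. The factors were GST-fused human transcription factors from yeast, captured on glutathione beads, DNA-barcoded and pooled with that sample. Pools were incubated with 200 nmole of a random double-stranded 16-mer DNA library in Tris/NaCl/DTT/glycerol buffer at room temperature for 30 min, then washed, crosslinked with 0.1% formaldehyde, proximity-ligated with BsaI/T4 ligase (1 h, 37 °C), PCR-amplified and sequenced on an Illumina NextSeq500.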

[2] = target: T2, ELK1 (Homo sapiens, UniProt P19419 1-428)
T2 sequence: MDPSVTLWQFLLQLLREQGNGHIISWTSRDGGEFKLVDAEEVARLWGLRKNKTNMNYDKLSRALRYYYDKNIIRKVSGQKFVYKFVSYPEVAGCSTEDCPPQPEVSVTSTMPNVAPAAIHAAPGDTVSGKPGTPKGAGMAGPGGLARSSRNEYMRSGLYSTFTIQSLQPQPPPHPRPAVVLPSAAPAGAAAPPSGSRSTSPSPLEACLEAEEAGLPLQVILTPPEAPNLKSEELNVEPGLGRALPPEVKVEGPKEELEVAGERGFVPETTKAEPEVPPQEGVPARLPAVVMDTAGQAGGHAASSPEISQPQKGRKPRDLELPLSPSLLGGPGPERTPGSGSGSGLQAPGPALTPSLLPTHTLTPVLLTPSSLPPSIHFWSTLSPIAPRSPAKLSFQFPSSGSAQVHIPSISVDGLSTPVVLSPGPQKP
Method in brief: as §1

[3] = target: T3, GABPA (Homo sapiens, UniProt Q06546 1-454)
T3 sequence: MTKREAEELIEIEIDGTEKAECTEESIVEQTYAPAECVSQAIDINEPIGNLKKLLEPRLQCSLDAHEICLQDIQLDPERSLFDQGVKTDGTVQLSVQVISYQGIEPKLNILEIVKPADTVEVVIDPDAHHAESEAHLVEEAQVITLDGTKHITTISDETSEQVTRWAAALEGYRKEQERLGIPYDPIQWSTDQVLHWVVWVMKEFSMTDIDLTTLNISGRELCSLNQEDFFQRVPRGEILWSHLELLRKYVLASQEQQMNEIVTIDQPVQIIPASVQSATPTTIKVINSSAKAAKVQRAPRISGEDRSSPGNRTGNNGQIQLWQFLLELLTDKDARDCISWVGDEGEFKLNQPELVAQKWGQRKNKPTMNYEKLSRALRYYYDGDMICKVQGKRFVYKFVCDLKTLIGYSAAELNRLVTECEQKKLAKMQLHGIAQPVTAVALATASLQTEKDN
Method in brief: as §1

[4] = target: T4, ERG (Homo sapiens, UniProt P11308 1-479)
T4 sequence: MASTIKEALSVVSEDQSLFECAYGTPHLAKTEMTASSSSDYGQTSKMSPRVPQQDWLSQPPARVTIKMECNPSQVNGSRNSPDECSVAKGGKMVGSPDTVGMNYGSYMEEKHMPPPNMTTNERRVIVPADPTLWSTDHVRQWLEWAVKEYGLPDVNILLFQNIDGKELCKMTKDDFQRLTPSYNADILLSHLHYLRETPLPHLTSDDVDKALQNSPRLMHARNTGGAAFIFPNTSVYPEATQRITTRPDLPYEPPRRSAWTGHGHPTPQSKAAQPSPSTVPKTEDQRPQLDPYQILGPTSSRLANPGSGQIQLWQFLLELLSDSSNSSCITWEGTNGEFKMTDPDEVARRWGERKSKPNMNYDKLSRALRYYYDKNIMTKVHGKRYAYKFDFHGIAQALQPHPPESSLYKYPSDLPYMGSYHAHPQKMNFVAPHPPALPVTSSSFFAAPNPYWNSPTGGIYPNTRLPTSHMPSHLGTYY
Method in brief: as §1

[5] = target: ELF1 (Homo sapiens, UniProt P32519 1-619)
Sequence of ELF1 (P32519 whole entry): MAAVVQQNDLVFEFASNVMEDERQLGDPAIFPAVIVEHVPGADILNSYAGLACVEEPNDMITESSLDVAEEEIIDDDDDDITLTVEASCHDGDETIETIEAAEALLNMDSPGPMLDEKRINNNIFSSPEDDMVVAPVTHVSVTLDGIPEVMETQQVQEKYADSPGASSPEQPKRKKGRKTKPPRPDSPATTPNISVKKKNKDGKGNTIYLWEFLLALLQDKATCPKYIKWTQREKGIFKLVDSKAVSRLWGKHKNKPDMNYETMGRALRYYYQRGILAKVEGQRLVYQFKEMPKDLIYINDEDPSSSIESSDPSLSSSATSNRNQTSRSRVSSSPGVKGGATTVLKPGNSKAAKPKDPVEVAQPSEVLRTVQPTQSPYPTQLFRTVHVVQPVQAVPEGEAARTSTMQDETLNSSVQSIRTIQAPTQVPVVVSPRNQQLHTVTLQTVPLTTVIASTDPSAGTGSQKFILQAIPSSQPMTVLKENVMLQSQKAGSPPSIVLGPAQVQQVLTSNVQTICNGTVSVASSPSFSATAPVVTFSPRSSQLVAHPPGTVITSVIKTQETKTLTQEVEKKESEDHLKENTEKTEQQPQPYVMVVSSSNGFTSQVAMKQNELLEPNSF
Method in brief: as §1

[6] = target: T5, EHF (Homo sapiens, UniProt Q9NZC4 1-300)
T5 sequence: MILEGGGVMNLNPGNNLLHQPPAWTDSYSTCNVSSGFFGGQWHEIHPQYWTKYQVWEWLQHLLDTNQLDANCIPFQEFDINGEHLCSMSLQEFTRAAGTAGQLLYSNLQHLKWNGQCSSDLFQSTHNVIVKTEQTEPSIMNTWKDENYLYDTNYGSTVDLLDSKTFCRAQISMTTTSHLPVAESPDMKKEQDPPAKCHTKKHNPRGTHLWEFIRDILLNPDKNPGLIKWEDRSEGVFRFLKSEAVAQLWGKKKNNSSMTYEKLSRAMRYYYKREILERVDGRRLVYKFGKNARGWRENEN
Method in brief: as §1

[7] = target: SPI1 (Homo sapiens, UniProt P17947 1-270)
Method in brief: as §1

[8] = target: SPIB (Homo sapiens, UniProt Q01892 1-262)
Sequence of SPIB (Q01892 whole entry): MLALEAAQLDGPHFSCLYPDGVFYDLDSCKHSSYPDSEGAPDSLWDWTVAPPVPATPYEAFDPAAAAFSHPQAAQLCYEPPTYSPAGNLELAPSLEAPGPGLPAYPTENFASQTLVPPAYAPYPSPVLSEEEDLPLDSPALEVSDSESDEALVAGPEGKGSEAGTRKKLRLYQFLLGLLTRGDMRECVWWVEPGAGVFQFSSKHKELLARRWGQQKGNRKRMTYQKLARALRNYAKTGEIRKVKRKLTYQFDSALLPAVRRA
Method in brief: as §1

[9] = target: T6, ELK3 (Homo sapiens, UniProt P41970 1-407)
T6 sequence: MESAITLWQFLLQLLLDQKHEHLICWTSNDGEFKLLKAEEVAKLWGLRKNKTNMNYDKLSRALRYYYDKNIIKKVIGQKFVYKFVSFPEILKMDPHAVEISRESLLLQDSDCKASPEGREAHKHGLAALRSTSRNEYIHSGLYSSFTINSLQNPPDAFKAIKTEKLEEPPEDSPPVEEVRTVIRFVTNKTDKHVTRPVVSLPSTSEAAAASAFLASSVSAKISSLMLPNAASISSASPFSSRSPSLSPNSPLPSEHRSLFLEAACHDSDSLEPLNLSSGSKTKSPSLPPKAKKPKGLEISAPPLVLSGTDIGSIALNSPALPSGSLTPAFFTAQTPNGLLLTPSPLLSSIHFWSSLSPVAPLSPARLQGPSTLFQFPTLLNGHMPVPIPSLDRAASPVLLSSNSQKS
Method in brief: as §1

| Sequence | binding signal [1] | binding signal [2] | binding signal [3] | binding signal [4] | binding signal [5] | binding signal [6] | binding signal [7] | binding signal [8] | binding signal [9] |
| --- | --- | --- | --- | --- | --- | --- | --- | --- | --- |
| ATACCT | 1.13 fold enrichment (6-mer frequency, TF over GST control) | 1.18 fold enrichment (6-mer frequency, TF over GST control) | 1.07 fold enrichment (6-mer frequency, TF over GST control) | 1.05 fold enrichment (6-mer frequency, TF over GST control) | 1.13 fold enrichment (6-mer frequency, TF over GST control) | 1.08 fold enrichment (6-mer frequency, TF over GST control) | 1.04 fold enrichment (6-mer frequency, TF over GST control) | 1.1 fold enrichment (6-mer frequency, TF over GST control) | 1.08 fold enrichment (6-mer frequency, TF over GST control) |
| GTAATA | 1.12 fold enrichment (6-mer frequency, TF over GST control) | 1.21 fold enrichment (6-mer frequency, TF over GST control) | 1.09 fold enrichment (6-mer frequency, TF over GST control) | 1.15 fold enrichment (6-mer frequency, TF over GST control) | 1.15 fold enrichment (6-mer frequency, TF over GST control) | 1.2 fold enrichment (6-mer frequency, TF over GST control) | 1.11 fold enrichment (6-mer frequency, TF over GST control) | 1.24 fold enrichment (6-mer frequency, TF over GST control) | 1.01 fold enrichment (6-mer frequency, TF over GST control) |
| CAATAA | 1.12 fold enrichment (6-mer frequency, TF over GST control) | 1.07 fold enrichment (6-mer frequency, TF over GST control) | 1.25 fold enrichment (6-mer frequency, TF over GST control) | 1.13 fold enrichment (6-mer frequency, TF over GST control) | 1.13 fold enrichment (6-mer frequency, TF over GST control) | 1.15 fold enrichment (6-mer frequency, TF over GST control) | 1.14 fold enrichment (6-mer frequency, TF over GST control) | 1.11 fold enrichment (6-mer frequency, TF over GST control) | 1.2 fold enrichment (6-mer frequency, TF over GST control) |
| TTCAGG | 1.2 fold enrichment (6-mer frequency, TF over GST control) | 1.14 fold enrichment (6-mer frequency, TF over GST control) | 1.15 fold enrichment (6-mer frequency, TF over GST control) | 1.12 fold enrichment (6-mer frequency, TF over GST control) | 1.1 fold enrichment (6-mer frequency, TF over GST control) | 1.11 fold enrichment (6-mer frequency, TF over GST control) | 1.22 fold enrichment (6-mer frequency, TF over GST control) | 1.1 fold enrichment (6-mer frequency, TF over GST control) | 1.09 fold enrichment (6-mer frequency, TF over GST control) |
| ATACCC | 1.18 fold enrichment (6-mer frequency, TF over GST control) | 1.17 fold enrichment (6-mer frequency, TF over GST control) | 1.19 fold enrichment (6-mer frequency, TF over GST control) | 1.19 fold enrichment (6-mer frequency, TF over GST control) | 1.2 fold enrichment (6-mer frequency, TF over GST control) | 1.21 fold enrichment (6-mer frequency, TF over GST control) | 1.13 fold enrichment (6-mer frequency, TF over GST control) | 1.14 fold enrichment (6-mer frequency, TF over GST control) | 1.13 fold enrichment (6-mer frequency, TF over GST control) |
| CTCTAC | 1.51 fold enrichment (6-mer frequency, TF over GST control) | 1.51 fold enrichment (6-mer frequency, TF over GST control) | 1.56 fold enrichment (6-mer frequency, TF over GST control) | 1.6 fold enrichment (6-mer frequency, TF over GST control) | 1.59 fold enrichment (6-mer frequency, TF over GST control) | 1.54 fold enrichment (6-mer frequency, TF over GST control) | 1.45 fold enrichment (6-mer frequency, TF over GST control) | 1.63 fold enrichment (6-mer frequency, TF over GST control) | 1.27 fold enrichment (6-mer frequency, TF over GST control) |
| CTTAGT | 1.17 fold enrichment (6-mer frequency, TF over GST control) | 1.17 fold enrichment (6-mer frequency, TF over GST control) | 1.2 fold enrichment (6-mer frequency, TF over GST control) | 1.18 fold enrichment (6-mer frequency, TF over GST control) | 1.25 fold enrichment (6-mer frequency, TF over GST control) | 1.22 fold enrichment (6-mer frequency, TF over GST control) | 1.07 fold enrichment (6-mer frequency, TF over GST control) | 1.19 fold enrichment (6-mer frequency, TF over GST control) | 1.19 fold enrichment (6-mer frequency, TF over GST control) |
